PK Bst – Pyruvate Kinase | purified pyruvate kinase, luminescence ATP production; ribose 5-phosphate activator present at AC10 | Potency, µM | 51,000 tested, 1.2% active; in the data active = potency below about 11 µM; inconclusive = mostly about 12 µM to 25 µM;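 the screen sought inhibitors and activators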;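 also: scaled between full activation by ribose 5 phosphate and full inhibition by luteolin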
TSHR agonist – qHTS Assay for Agonists of the Thyroid Stimulating Hormone Receptor | Thyrotropin receptor (Homo sapiens), P16473 | HEK293-CNG-TSHR cells (CNG channel as cAMP sensor), membrane potential dye, cAMP | Potency, µM (titrated, usually from 57.1 µM), inactives show top-dose activation, hits mostly activators | 73,000 tested, 0.48% active; active = well fitted activation curve with a large enough effect in the main read-out, with a control signal flat, not every such curve was filed as active; inconclusive = small, poorly fitted or top-dose-only effect, or a change in a side signal; inactive = no such curve, though single readings can be large or run the other way; % of control where 0% means no effect;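 also: the control signal comes from parental cells without the receptor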
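HEK 293 cells stably expressing TSHR and a cAMP-gated CNG channel; parental CNG-only cells as counterscreen. Cells preloaded 60 min with membrane potential dye plus 100 uM RO 20-1724, then compound 30 min; fluorescence read at 590 nm.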
HEK293 cAMP cs – qHTS Assay for Agonists of the Thyroid Stimulating Hormone Receptor: Activators of Intracellular cAMP Concentrations in Parental HEK 293. parental HEK293 CNG cAMP sensor, membrane potential fluorescence. Potency, µM (top dose mostly 57.1 µM), without a hit: at the top dose activation, hits mostly activators. 73,000 tested, 2.5% active. AID 938, 2007; also: % of control where 0% means no effect; nearly all actives have a fitted effect of over 55% in size
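Parental HEK 293 cells stably expressing a modified CNG channel (no TSHR) report cAMP rise as membrane depolarization. Membrane potential dye with 100 uM RO 20-1724 was loaded for 60 min at room temperature, then compound added for 30 min; fluorescence read at 590 nm.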
ERK AVP inh – qHTS Assay for Inhibitors of the ERK Signaling Pathway using a Homogeneous Screening Assay | HEK293-V1b, vasopressin-stimulated pERK AlphaScreen | Potency, µM (highest dose often 57.5 µM), without a hit: at the top dose activity, negative = inhibition, usual class: inhibitors | 72,000 tested, 0.99% active | AID 995, 2007; also: % is scaled to controls: 0 for no effect and ±100 for the full control effect; nearly all actives have a fitted effect of over 55% in size
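qHTS, compounds titrated on V1b-expressing HEK293 cells. Preincubation 30 min at 37C, vasopressin 25 nM for 5 min, lysis 10 min, bead incubation 5 hr at room temperature.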
GBA activity – Glucocerebrosidase; Lysosomal acid glucosylceramidase (Homo sapiens), P04062; purified enzyme, resorufin glucoside fluorescence (screen aimed at inhibitors), 20 min; Potency, µM; 48,000 tested, 1.1% active; in the data active = potency below about 15 µM; inconclusive = mostly about 16 µM to 33 µM;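 also: the screen sought inhibitors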
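Wild-type enzyme at 0.2 nM final in 50mM citric acid/KH2PO4, 10mM sodium taurocholate, 0.01% tween-20, pH 5.9, with resorufin beta-D-glucopyranoside at 30 uM final. Compounds titrated, 20 min at RT, red fluorescence read; AC50 from titration.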
FLuc inh – qHTS Assay for Inhibitors of Firefly Luciferase; Luciferin 4-monooxygenase (Photinus pyralis), P08659; purified firefly luciferase, luminescence, 8 min; Potency, µM (top dose mostly 57.1 µM), for inactives: at the top dose activity change, negative = inhibition, usual class: inhibitors; 72,000 tested, 2.2% active; also: % is scaled to controls: 0 for no effect and ±100 for the full control effect; nearly all actives have a fitted effect of over 40% in size
Target sequence (P08659 whole entry, looked up): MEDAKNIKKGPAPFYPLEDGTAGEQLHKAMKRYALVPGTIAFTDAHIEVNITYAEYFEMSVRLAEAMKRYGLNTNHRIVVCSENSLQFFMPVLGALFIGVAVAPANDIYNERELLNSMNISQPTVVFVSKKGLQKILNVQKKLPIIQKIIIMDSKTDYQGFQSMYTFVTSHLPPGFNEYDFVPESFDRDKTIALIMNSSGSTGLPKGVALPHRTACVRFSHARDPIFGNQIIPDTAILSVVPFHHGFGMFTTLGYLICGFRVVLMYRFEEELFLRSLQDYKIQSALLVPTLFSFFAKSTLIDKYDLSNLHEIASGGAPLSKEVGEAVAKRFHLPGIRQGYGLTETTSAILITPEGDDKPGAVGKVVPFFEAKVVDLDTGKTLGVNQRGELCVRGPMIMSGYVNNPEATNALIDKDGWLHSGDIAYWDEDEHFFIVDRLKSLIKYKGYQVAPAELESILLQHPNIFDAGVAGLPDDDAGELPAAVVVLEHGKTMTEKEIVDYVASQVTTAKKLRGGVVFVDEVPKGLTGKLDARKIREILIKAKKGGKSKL
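Luminescence read-out after 8 min at room temperature; enzyme reaction used luciferin plus 10 uM ATP (linear range) in imidazole buffer pH 7.2 with KCl, MgCl2, Tween 20 and BSA. Each sample was run as a titration.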
Starred values were filed as active, the others as inactive; [ ] = remark or other dose. Compounds with a hit are over-represented: about 6.1% of the library has one in this group of screens. Unless noted, calls follow the shape of the dose curve; as a rule, active = well fitted curve in the direction sought with a large enough effect; inconclusive = small, poorly fitted or top-dose-only effect, or another doubt; inactive = no such curve, though single readings can be large; an effect the other way counts as inactive or inconclusive. Potency is read from the fitted curve at half-maximal effect.

CCCCOc1ccc(C(=O)Nc2cccc(C)n2)cc1 was read as PK Bst inactive, TSHR agonist 2.4%[11.4 µM], HEK293 cAMP cs 26.2%, ERK AVP inh 26.5% and FLuc inh 12.6µM*.
Screening CCc1cccc2c(-c3ccccc3)c3c(nc12)OCC3 returned TSHR agonist inconclusive, HEK293 cAMP cs inconclusive and ERK AVP inh 1.7%.
O=C(CSc1nnc(-c2ccncc2)n1Cc1ccco1)OC1CCCCC1 was read as PK Bst >57, TSHR agonist inconclusive, HEK293 cAMP cs inconclusive, ERK AVP inh -11.7%, GBA activity >76.9 and FLuc inh 0.0%.
`N#CC1=C(N)Oc2n[nH]c(-c3ccc(F)cc3)c2C1c1cccnc1` (stereo not given) gave PK Bst >57, TSHR agonist -4.1%[11.4 µM], HEK293 cAMP cs 9.6%, ERK AVP inh 15.8µM*, GBA activity >76.9 and FLuc inh 1.6%.
`O=C(O)/C(=C\c1ccncc1)c1cccc2ccccc12` gave TSHR agonist -3.2%[11.4 µM], HEK293 cAMP cs 1.0%[11.4 µM], ERK AVP inh -3.7%[11.5 µM] and FLuc inh 2.1%[11.4 µM].
Screening COC(=O)[C@@]1(Cc2ccccc2)[C@H]2c3cc(C(=O)N4CCCC4)n(CCc4ccccn4)c3C[C@H]2CN1C(=O)c1ccccc1 returned TSHR agonist inconclusive, HEK293 cAMP cs 15.8µM* and ERK AVP inh -4.3%.
`CN(c1ccccc1C(=O)O)S(C)(=O)=O` gave PK Bst >57, TSHR agonist -1.8%, HEK293 cAMP cs -0.3%, ERK AVP inh 6.1%, GBA activity >76.9 and FLuc inh 0.1%.
`Cc1noc(C)c1C(=O)OCC(=O)c1c[nH]c2ccccc12` gave TSHR agonist -14.2%, HEK293 cAMP cs -15.6%, ERK AVP inh 0.8%, GBA activity 8.3* and FLuc inh 15.8µM*.
Screening COc1cc(CO)cc(Br)c1OCC(=O)O returned TSHR agonist 25.1µM*, HEK293 cAMP cs 13.4%, ERK AVP inh -17.2% and FLuc inh -6.9%.
Screening c1ccc(CCNc2c3c(nc4ncnn24)CCC3)cc1 returned TSHR agonist inconclusive, HEK293 cAMP cs 6.31µM*, ERK AVP inh inconclusive, GBA activity >76.9 and FLuc inh 0.5%.
For COc1ccc(CCNC(=O)CN2CCN(c3cccc(Cl)c3)CC2)cc1OC the results were PK Bst >57, TSHR agonist inconclusive, HEK293 cAMP cs inconclusive, ERK AVP inh 20µM*, GBA activity >76.9 and FLuc inh 3.3%.
CNc1ncnc2ccc(-c3ccccc3C#N)cc12 was read as TSHR agonist 6.1%, HEK293 cAMP cs -8.2%, ERK AVP inh inconclusive and FLuc inh 0.5%[2.29 µM].
For CCCC(=O)Nc1cccc(-c2nc3cc(C)c(C)cc3o2)c1 the results were TSHR agonist 5.8%[11.4 µM], HEK293 cAMP cs 4.1%[11.4 µM], ERK AVP inh -16.3% and FLuc inh 7.94µM*.
O=C(Cn1c(C(=O)NCc2ccco2)cc2sccc21)c1ccccc1 was read as PK Bst >57, HEK293 cAMP cs 20.5%, ERK AVP inh -15.8%, GBA activity >76.9 and FLuc inh 1.2%.
COc1cc(C(=O)Nc2cccc(-c3nc4cc(C)ccc4o3)c2)cc(OC)c1OC was read as TSHR agonist -1.9% and HEK293 cAMP cs -0.3%.
For CCCCS/C(=C(/C#N)C(N)=O)c1cc2c([nH]1)CCCC2 the results were PK Bst >57, TSHR agonist inconclusive, HEK293 cAMP cs 5.01µM*, ERK AVP inh inconclusive, GBA activity >76.9 and FLuc inh -2.1%.
Screening COc1ccc(OCc2cccc(C(=O)O)c2)cc1 returned PK Bst 1.16*, TSHR agonist 3.9%, HEK293 cAMP cs 6.1%, ERK AVP inh 17.0%, GBA activity >76.9 and FLuc inh 2µM*.
For Nc1nc(N)c(CCCCc2ccccc2)c(N)n1 the results were TSHR agonist 5.4%[11.4 µM], HEK293 cAMP cs 4.4%[11.4 µM], ERK AVP inh -15.7%[11.5 µM] and FLuc inh 1.9%[11.4 µM].
For Nc1c(OCC(=O)O)ccc2cc(S(=O)(=O)O)ccc12 the results were TSHR agonist -5.8%[11.4 µM], HEK293 cAMP cs 1.5%[11.4 µM], ERK AVP inh -1.2%[11.5 µM] and FLuc inh -1.7%[11.4 µM].
CS(=O)(=O)Nc1cccc(-c2nc(N3CCOCC3)c3ccccc3n2)c1 was read as HEK293 cAMP cs 10.8%, ERK AVP inh -13.4% and FLuc inh -1.2%[2.29 µM].
CCN(CC)S(=O)(=O)c1ccc(S(=O)(=O)Nc2cc3c(cc2C(C)=O)OCO3)cc1 was read as PK Bst >57, TSHR agonist inconclusive, HEK293 cAMP cs inconclusive, ERK AVP inh -8.1%, GBA activity 14.9* and FLuc inh -0.3%.
Cn1c(=O)[nH]c(=O)c2c1nc(Br)n2CCCSc1nc2ccccc2o1 was read as PK Bst >57, TSHR agonist inconclusive, HEK293 cAMP cs inconclusive, ERK AVP inh 31.6µM*, GBA activity >76.9 and FLuc inh -0.4%.
For Cn1c([N+](=O)[O-])cnc1CN1CCN(CCO)CC1 the results were TSHR agonist 0.7%[11.4 µM], HEK293 cAMP cs 0.8%[11.4 µM], ERK AVP inh 6.8%[11.5 µM] and FLuc inh 6.2%[11.4 µM].
For O=C(Nc1ccccc1O)c1ccc(Cl)cc1 the results were TSHR agonist -6.4%, HEK293 cAMP cs -9.6%, ERK AVP inh 17.3% and FLuc inh 15.8µM*.
`Cc1cc(-c2nnco2)c(C)n1-c1ccccc1` gave TSHR agonist inconclusive, HEK293 cAMP cs 20µM*, ERK AVP inh -18.0%, GBA activity >76.9 and FLuc inh 12.6µM*.
`Cc1cccc(NC(=O)c2cc(-c3ccco3)nc3ccccc23)n1` gave PK Bst >57, TSHR agonist inconclusive, HEK293 cAMP cs 25.1µM*, ERK AVP inh -11.6%, GBA activity >76.9 and FLuc inh -5.0%.
